Screens: PubChem, ICCB-Longwood Screening Facility, Harvard Medical School
The full list was thinned out, with hits kept by preference.
MgrA-DNA mod: modulators of Staphylococcus aureus MgrA DNA binding; 84,000 tested, 0.13% active; fluorescence polarization; inhibition, % (concentration not given with the values); in the data active = inhibition above about 30%, passing the limit was not always enough;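 note: 0% = protein plus DNA without compound and 100% = DNA alone without protein; higher means less MgrA bound to DNA so lower polarization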
* hit, by the source's call.

SMILES	MgrA-DNA mod
COC(=O)C1=C(CN(C)CCc2ccc(OC)c(OC)c2)NC(=O)NC1c1cccc(OC)c1 (configuration not stated)	0
Cc1ccc(C(=O)Nc2nc3c(s2)CCCC3)cc1	0
O=C(O)CCN1C(=O)/C(=C/c2ccco2)SC1=S	51*
NC(CO)C(=O)N/N=C/c1ccc(O)c(O)c1O (configuration not stated)	62*
CCc1ccc(N2C(=O)/C(=C/c3ccc(OCC(=O)O)c(OC)c3)C(=O)NC2=S)cc1	18
NC(=O)CSc1ncnc2sc3c(c12)CCCC3	-1
CCOc1cc(/C=C/c2ccccc2OC)cc(=O)c2c(C)oc(C)c12	0
Cn1nc(-c2ccccc2)[nH]c1=O	-1
CCN(CC)C(=O)CSc1nnc(-c2ccccc2Cl)o1	3
O=C(Nc1cccc2ccccc12)OC1CCS(=O)(=O)C1 (configuration not stated)	-3
CN(Cc1ccccc1)S(=O)(=O)c1cccc2cccnc12	0
CCOc1ccc(NC2=CC(=O)C=CC2=O)cc1	56*
Cc1c(=O)n(OCc2ccc(Cl)cc2)c2ccccc2[n+]1[O-]	0
O=C(CCCc1ccccc1)Nc1nnc(C(F)(F)F)s1	0
O=C1c2ccccc2-c2nc(-c3ccccc3)cc3cccc1c23	3
O=C(/C=C/c1ccccc1)Nc1nc2c(s1)CCCC2	0
O=C(c1ccc(C(=O)N2CCCCC2)cc1)N1CCCCC1	0
O=C1CC(=O)N2C=CC=CC2=N1	4
Cc1nc2nc[nH]n2c(=O)c1NC(=O)CC12CC3CC(CC(C3)C1)C2	-1
O=C1NC(=O)N(C2CCCCC2)C(=O)/C1=C\C=C\c1ccco1	5
Nc1nc(Cl)cc(Oc2ccc(Cl)cc2)n1	1
CC(C)c1ccc([C@@H]2Nc3ccc(C(=O)O)cc3[C@@H]3C=CC[C@@H]32)cc1	47*
CCOC(=O)CCc1c(CC(=O)OCC)c[nH]c1/C=N/O	61*
CSc1ccc(S(=O)(=O)NC(C)C)cc1	-1
O=C(OCc1nccn1Cc1ccc(Cl)cc1)c1ccccc1Cl	2
SMILES	MgrA-DNA mod
Cc1ccc(C)n1-c1sccc1C(=O)CC#N	4
COc1ccc(C(CCNCc2ccccc2)C2CCOC(C)(C)C2)cc1 (configuration not stated)	1
N#CC1(C#N)[C@H](c2ccoc2)[C@@H](C(=O)Oc2ccccc2)N2c3ccccc3C=C[C@@H]21	0
O=C(NCCO)c1ccc2nc(-c3ccco3)c(-c3ccco3)nc2c1	36
Cc1ccc(S(=O)(=O)N=S(C)(C)=O)cc1	-2
CCc1c(O)nc2ccccn2c1=O	-4
Cc1[nH]c2ccc(C(=O)O)cc2c1CC(=O)O	6
Cc1ccc(N2C(=O)NC(=O)/C(=C/c3cc(Br)c(O)cc3O)C2=O)cc1	14
Cc1ccc(S(=O)(=O)/C(C#N)=C/C2=Cc3ccccc3OC2)cc1	62*
O=C(Nc1ccccc1Cl)c1ccc2c(c1)C(=O)N(Cc1ccco1)C2=O	9
COc1cccc(NC(=S)Nc2ccc(N(C)C)cc2)c1	-2
Cc1ccc(-c2ccc(/C=c3\sc4nc5ccccc5n4c3=O)o2)c(Br)c1	-3
Cn1c(SCC(=O)c2ccc(F)cc2)nnc1-c1ccco1	-4
CC[n+]1ccc(C)c2ccccc21	0
CCC1CCC(NCC(C)(C)CN(C)C)CC1 (configuration not stated)	-2
Cc1oc2cc(OC(C)C)ccc2c(=O)c1-c1ccc2c(c1)OCCO2	-1
Clc1ccc(-c2nc(N3CCCCC3)c3ccccc3n2)cc1	1
Cc1ccc(C)n1CCC(=O)O	103*
O=C1C(=O)c2ccccc2C(O)=C1C1CCC(c2ccc(Cl)cc2)CC1 (configuration not stated)	-2
S=C(NCc1ccco1)Nc1ccc2nc(-c3ccccn3)c(-c3ccccn3)nc2c1	-3
CC(NCc1ccc(F)cc1)C12CC3CC(CC(C3)C1)C2 (configuration not stated)	1
CN=C(C)/C(C(=O)OC)=C(\O)c1ccc(C(F)(F)F)cc1	0
O=C(COc1ccccc1)ON1C(=O)CCC1=O	-3
O=C1c2cccc3c([N+](=O)[O-])ccc(c23)C(=O)N1Cc1cccnc1	60*
O=C(NCc1ccccc1Cl)c1ccc[nH]1	0
SMILES	MgrA-DNA mod
O=C(/C=C/Nc1cccc(C(F)(F)F)c1)c1ccco1	0
Cc1ccc(NC(=S)N2CCn3c4c(c(=O)c5cc(C)ccc53)CCC42)cc1 (configuration not stated)	0
CCOc1ccc(Nc2cnnc(Nc3ccc(OCC)cc3)n2)cc1	1
O=C(CC1(O)C(=O)N(Cc2ccccc2)c2ccccc21)c1ccc(Br)cc1 (configuration not stated)	4
NC(Cc1c[nH]c2ccccc12)C(=O)O (configuration not stated)	0
Cc1ccc(NC(=S)Nc2ccc3nc(-c4ccco4)c(-c4ccco4)nc3c2)cc1	80*
CCOc1ccc(NC2=CC(=O)CCC2)cc1	-1
O=C(Nc1nc2c(s1)CCCC2)c1ccncc1	42*
CN(C)c1ccc2c3c(cccc13)C(=O)N(c1nc3ccccc3[nH]1)C2=O	10
Nc1ccc(N2CCCC2)cc1	57*
CCN(CC)Cc1cc(O)c(CN(CC)CC)cc1O	60*
CC(C)(C)C(=O)NC(=S)Nc1cccc(O)c1	0
CC(=O)NC(Cc1ccc(C)c(C)c1)C(=O)O (configuration not stated)	-4
O=C(O)c1cc2c3c(c1)C1C=CCC1C(c1ccccc1F)N3CC1CC=CC21 (configuration not stated)	74*
CCN(CC)CCSc1nc2ccc(OC)cc2[nH]1	-1
Cc1ccc(/C=C2/SC(=S)N(CCc3ccc(Cl)cc3)C2=O)o1	-2
CSc1nc(C)cc(Oc2ccc(=O)n(-c3ccccc3)n2)n1	2
COc1ccc(C2Sc3ccccc3N(CCN(C)C)C(=O)C2OC(C)=O)cc1 (configuration not stated)	1
CN1CCCc2cc(CN)ccc21	63*
O=C(N/N=C/c1cc(Br)ccc1O)N/N=C/c1cc(Br)ccc1O	0
Cc1cc(-c2cc(C)[nH]n2)n[nH]1	-2
CC(=NCCc1ccc(F)cc1)C1=C(O)c2ccccc2C1=O	-1
O=C1CC(=O)c2c1cccc2[N+](=O)[O-]	35
C=C(C)CSc1nc(N2CCOCC2)c2c(c1C#N)CC(C)(C)OC2	-1
CC(=O)O[C@@H]1O[C@@H]2CO[C@@H](c3ccccc3)O[C@H]2[C@H](OC(C)=O)[C@H]1OC(C)=O	-2
O=C(O)c1cc(C2CCCCC2)no1	-8
CCn1c(C(=O)NC(C)CCc2ccccc2)cc2sccc21 (configuration not stated)	-1
CN(C)Cc1ccccc1C(O)c1ccccc1 (configuration not stated)	0
CN(C)Cc1cc(O)c(CN(C)C)cc1O	55*
N#Cc1c(=O)n(O)c2ccccc2[n+]1[O-]	49*
